# PubChem BioAssay (NCATS)
# “And” between values parts separate entries of the source, which are not always exact repeats. Identical values can stand only once. Records with an inconclusive call do not appear. Entries that show only a call come without a potency. The source made the active and inactive calls. Unless noted, calls follow the shape of the dose curve; as a rule, active = well fitted curve in the direction sought with a large enough effect; inconclusive = small, poorly fitted or top-dose-only effect, or another doubt; inactive = no such curve, though single readings can be large; an effect the other way counts as inactive or inconclusive.
# Experiments:
# [1] = Cellular Toxicity (caspase-3) N2a (AID 665);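 also: compound exposure lasted 16 h at 37 °C before readout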
# Method in brief: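 Plated mouse neuroblastoma N2a cells received titrated compounds for 16 h in complete medium. Caspase activity was then detected with a peptide-aminoluciferin luminescent reagent.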
# [2] = Cellular Toxicity (caspase-3) NIH 3T3 (AID 666);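 also: caspase signal read after 16 h compound exposure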
# Method in brief: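 Concentration-response qHTS in NIH 3T3 mouse fibroblasts scores caspase-3/7 activation as rising luminescence after 16 hr compound exposure. Signals are scaled between DMSO-only and 100 uM tamoxifen.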
# [3] = Cell Viability - LYMP2-001 (AID 921);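 also: cells exposed to compound for 24 h at 37 °C; nearly all actives have a fitted effect of over 70% in size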
# Method in brief: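 CellTiter-Glo luminescence (intracellular ATP) after 24 hr compound exposure at 37 C, 2500 lymphoblastoid cells/well in complete medium. AC50 fitted with standard Hill equation; tetraoctylammonium bromide positive control.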
# [4] = Cell Viability - LYMP1-002 - Assay at 16 hr (AID 948)
# Method in brief: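 LYMP1-002 human lymphoblastoid cells, 2500/well; 5 hr 37 C; cpd 16 hr 37 C; CellTiter-Glo 30 min RT; luminescence (ATP). Concentration-response, Hill-fit AC50. Pos ctrl tetraoctylammonium bromide.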
# [5] = Cell Viability - LYMP1-003 - Assay at 24 hr (AID 963)
# Method in brief: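 Acute toxicity in LYMP1-003 lymphoblastoid cells: 24 hr compound treatment at 37 C, ATP measured with CellTiter-Glo after 30 min at room temperature. AC50 derived by fitting the Hill equation to qHTS titrations.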
# [6] = Cell Viability - LYMP2-015 (AID 971);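 also: cells exposed to compound for 24 h; nearly all actives have a fitted effect of over 55% in size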
# Method in brief: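 Acute toxicity was scored as a concentration-dependent drop in intracellular ATP in lymphoblastoid cells after 24 hr compound exposure in complete medium. Detection used CellTiter-Glo luciferase luminescence.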
# [7] = Cell Viability - LYMP2-019 (AID 973);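 also: cells exposed to compound for 24 h at 37 °C; nearly all actives have a fitted effect of over 55% in size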
# Method in brief: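 Cells plated at 2500/well and allowed 5 hr at 37 C before compound addition. After 24 hr incubation, CellTiter-Glo reagent was added, plates sat 30 min at room temperature, and luminescence was recorded.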
# [8] = Cell Viability - LYMP2-021 (AID 974);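 also: compound exposure lasts 24 hours at 37 °C; nearly all actives have a fitted effect of over 55% in size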
# Method in brief: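 Concentration-response cytotoxicity in a human lymphoblastoid line: 24 hr treatment at 37 C in complete culture medium, tetraoctylammonium bromide as positive control, luminescent ATP quantitation as viability measure.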
# [9] = Cell Viability - LYMP2-025 (AID 976);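 also: cells exposed to compound for 24 h at 37 °C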
# Method in brief: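 In qHTS format, LYMP2-025 lymphoblastoid cells in complete culture medium received compound for 24 hr; ATP-based CellTiter-Glo signal gave viability, with AC50 derived by Hill equation.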
# [10] = Cell Viability - LYMP2-014 (AID 983);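 also: cells exposed to compound for 24 h at 37 °C; nearly all actives have a fitted effect of over 50% in size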
# Method in brief: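 Decrease in intracellular ATP after 24 hr treatment at 37 C, measured by luciferase luminescence, indicated cytotoxicity. Concentration-response data were fitted with the standard Hill equation to give AC50.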
# [11] = Cell Viability - LYMP2-026 (AID 989);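 also: cells exposed to compound for 24 h at 37 °C; nearly all actives have a fitted effect of over 50% in size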
# Method in brief: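 Concentration-dependent loss of intracellular ATP in human lymphoblastoid cells after 24 hr at 37 C, quantified by luciferase luminescence. AC50 derived from standard Hill equation.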
# [12] = Cell Viability - LYMP1-002 - Assay at 24 hr (AID 993)
# Method in brief: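 qHTS, LYMP1-002 lymphoblastoid, 24 h cpd, 37 C, CellTiter-Glo ATP luminescence; AC50 via Hill eq.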
# [13] = Cell Viability - LYMP1-002 - Assay at 40 hr (AID 994); also: nearly all actives have a fitted effect of over 60% in size
# Method in brief: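 Viability in the human lymphoblastoid line was measured as intracellular ATP via CellTiter-Glo after 40 hr compound exposure. Tetraoctylammonium bromide served as positive control.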
# [14] = target: Peroxisome proliferator-activated receptor gamma (Homo sapiens) (UniProt P37231); test: qHTS assay for small molecule antagonists of peroxisome proliferator-activated receptor gamma signaling (AID 588537; active = well fitted inhibition curve with a large enough effect in the signal ratio, with a control signal flat, not every such curve was filed as active; the % refers to the signal ratio;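 also: reporter cells co-stimulated with 50 nM rosiglitazone agonist during compound treatment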)
# Method in brief: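 Inhibitors of agonist-stimulated UAS-bla reporter activity were sought in HEK293 cells; rosiglitazone (50 nM) defined full signal and DMSO baseline. Curves fitted to Hill model gave IC50 and efficacy.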
# [15] = qHTS assay for small molecule agonists of retinoid X receptor alpha signaling (AID 588544; calls by dose curve); conditions: HEK293T RXRa-UAS-bla, beta-lactamase reporter, 18 h; 530 nm emission
# [16] = target: Retinoic acid receptor RXR-alpha (Homo sapiens) (UniProt P19793); test: as above
# [17] = target: Thyroid hormone receptor beta (Homo sapiens) (UniProt P10828); test: qHTS assay for small molecule antagonists of thyroid hormone receptor beta signaling (AID 588547; active = well fitted inhibition curve with a large enough effect in the signal ratio, with a control signal flat, not every such curve was filed as active; the % refers to the signal ratio;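 also: cells stimulated with 0.4 nM T3 agonist during compound exposure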); conditions: TR-UAS-bla HEK293, beta-lactamase ratio, antagonist mode, 18 h
# Method in brief: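 Inhibition of T3-driven (0.4nM final) beta-lactamase reporter activity was measured over 0.59 nM to 92 uM compound after 18 h at 37 C. The cells were GripTite HEK293 TR-UAS-bla in charcoal/dextran-stripped serum, with CCF4 ratio read-out and IC50 from Hill fits.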
# [18] = qHTS assay for small molecule antagonists of the retinoid-related orphan receptor gamma (ROR-gamma) signaling pathway - cell viability counter screen (AID 720652; active = well fitted curve in the direction sought with a large enough effect in the repeat runs; an effect the other way counts as inactive or inconclusive;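 also: compound exposure lasted 16 hr before ATP read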; also: potency is read from the fitted curve at half-maximal effect)
# Method in brief: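 Cytotoxicity is quantified via intracellular ATP (CellTiter-Glo luminescence) in doxycycline-induced CHO ROR response element-luciferase reporter cells treated with compound for 16 hr at 37 C, 5% CO2.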
# [19] = qHTS assay for small molecule activators of the p53 signaling pathway (AID 651743; active = well fitted activation curve with a large enough effect in the signal ratio, not every such curve was filed as active; the % refers to the signal ratio); conditions: HCT-116 p53RE-bla, beta-lactamase FRET ratio, 16 h; activation: stronger effect = higher value
# Method in brief: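 Screen for p53 pathway agonists uses stably transfected p53RE-bla HCT-116 cells, 4,000 per well, treated 16 h at 37 C with compounds in DMSO.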
# W2 = test: qHTS profiling for inhibitors of Plasmodium falciparum proliferation (AID 504749); also: nearly all actives have a fitted effect of over 60% in size; also: potency is read from the fitted curve at half-maximal effect; conditions: P. falciparum in erythrocytes, SYBR Green DNA, 72 h; series mostly up to 28.7 µM
# Method in brief: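 Three-day growth assay of blood-stage parasites in erythrocytes (0.3% parasitemia, 2.5% hematocrit) at 37 C, 5% CO2, quantified by SYBR Green DNA staining after overnight detergent lysis.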
# Sequence of Peroxisome proliferator-activated receptor gamma (Homo sapiens) (P37231 whole entry, looked up): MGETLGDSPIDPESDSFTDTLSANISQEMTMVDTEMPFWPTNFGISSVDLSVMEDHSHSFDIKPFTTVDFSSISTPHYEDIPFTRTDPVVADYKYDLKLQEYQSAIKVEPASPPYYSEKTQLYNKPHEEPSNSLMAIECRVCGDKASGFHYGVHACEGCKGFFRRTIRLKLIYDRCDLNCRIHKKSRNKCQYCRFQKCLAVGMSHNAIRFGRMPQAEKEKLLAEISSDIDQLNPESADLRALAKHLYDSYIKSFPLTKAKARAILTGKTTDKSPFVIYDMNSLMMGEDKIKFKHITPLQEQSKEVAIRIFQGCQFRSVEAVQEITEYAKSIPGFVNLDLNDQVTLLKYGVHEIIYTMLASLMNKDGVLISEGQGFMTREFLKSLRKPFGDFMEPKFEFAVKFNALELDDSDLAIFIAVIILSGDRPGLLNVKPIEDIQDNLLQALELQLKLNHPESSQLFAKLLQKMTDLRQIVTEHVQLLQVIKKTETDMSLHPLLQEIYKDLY
# Sequence of Thyroid hormone receptor beta (Homo sapiens) (P10828 whole entry, looked up): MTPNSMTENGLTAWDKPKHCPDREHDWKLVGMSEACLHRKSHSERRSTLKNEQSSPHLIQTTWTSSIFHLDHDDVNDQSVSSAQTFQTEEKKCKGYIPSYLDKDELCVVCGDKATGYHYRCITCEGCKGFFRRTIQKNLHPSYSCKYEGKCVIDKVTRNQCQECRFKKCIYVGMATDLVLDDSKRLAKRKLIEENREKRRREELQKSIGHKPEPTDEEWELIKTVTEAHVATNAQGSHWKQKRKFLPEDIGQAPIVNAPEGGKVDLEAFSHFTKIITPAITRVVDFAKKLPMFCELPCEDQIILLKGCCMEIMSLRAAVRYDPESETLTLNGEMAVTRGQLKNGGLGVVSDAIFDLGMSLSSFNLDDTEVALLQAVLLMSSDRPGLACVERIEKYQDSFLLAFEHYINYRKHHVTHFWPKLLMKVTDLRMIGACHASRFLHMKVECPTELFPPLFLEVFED
# Sequence of Retinoic acid receptor RXR-alpha (Homo sapiens) (P19793 whole entry, looked up): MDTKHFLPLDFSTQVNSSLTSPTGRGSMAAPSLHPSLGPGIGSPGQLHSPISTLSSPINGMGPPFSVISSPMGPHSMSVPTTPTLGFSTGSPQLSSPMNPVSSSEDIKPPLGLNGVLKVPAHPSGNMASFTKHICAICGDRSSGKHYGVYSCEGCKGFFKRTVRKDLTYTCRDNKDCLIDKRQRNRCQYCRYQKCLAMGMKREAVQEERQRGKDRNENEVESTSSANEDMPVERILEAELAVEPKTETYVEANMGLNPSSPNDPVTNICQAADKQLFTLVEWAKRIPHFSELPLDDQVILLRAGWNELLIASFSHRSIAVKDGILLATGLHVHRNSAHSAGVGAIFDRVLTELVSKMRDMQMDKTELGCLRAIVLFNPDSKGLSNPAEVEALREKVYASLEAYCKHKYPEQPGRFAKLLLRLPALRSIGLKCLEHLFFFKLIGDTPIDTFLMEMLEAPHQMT
Compound,outcome [1],outcome [2],Potency [3],Potency [4],Potency [5],Potency [6],Potency [7],Potency [8],Potency [9],Potency [10],Potency [11],Potency [12],Potency [13],outcome [14],max response [15],outcome [16],activity change % (negative = inhibition) [17],Potency [18],activation [19],Potency (W2)
Cc1ccc(N)c([N+](=O)[O-])c1,inactive,inactive,inactive,inactive,inactive,inactive,inactive,inactive,inactive,inactive,inactive,inactive,inactive,inactive,-17.4% and -9.33%,inactive,-3.23% (inactive),inactive,–,–
CC(=O)OC/C=C(\C)CCC=C(C)C,inactive,inactive,–,inactive,inactive,inactive,inactive,inactive,inactive,inactive,inactive,inactive,inactive,inactive,4.32% and -5.25%,inactive,10.6% (inactive),inactive,-0.898% (inactive) and 4.78% (inactive),–
CCCCOCCO,inactive,inactive,inactive,inactive,inactive,inactive,inactive,inactive,inactive,inactive,inactive,inactive,inactive,inactive,-6.03% and -11.6% and -17.6%,inactive,-4.64% (inactive) and -15.2% (inactive),inactive,-0.263% (inactive) and -0.796% (inactive) and -1.77% (inactive),–
CN1CC[C@H](CN2c3ccccc3Sc3ccccc32)C1,–,–,–,–,–,–,–,–,–,–,–,–,–,–,–,–,–,–,–,1.9 µM (active)
O=C1c2ccccc2C(=O)C1c1ccc2ccccc2n1,inactive,–,inactive,inactive,inactive,–,inactive,inactive,inactive,inactive,inactive,inactive,inactive,inactive,16.7%,inactive,-15.6% (inactive),33.5 µM (active),5.56% (inactive) and 14% (inactive),–
CCC(O)OC(O)CC (stereo not given),inactive,inactive,inactive,inactive,inactive,inactive,inactive,inactive,inactive,inactive,inactive,inactive,inactive,inactive,-2.11% and -3.85% and -13.7%,inactive,-5.47% (inactive) [middle of 4 runs],inactive,0.0103% (inactive) [middle of 4 runs],–
CC1=CC(C)(C)Nc2ccccc21,inactive,inactive,inactive,inactive,inactive,inactive,inactive,inactive,inactive,inactive,inactive,inactive,inactive,inactive,-19.9% and -2.04%,inactive,-25% (inactive),inactive,-2.38% (inactive) and -0.537% (inactive),–
CN(C)CCCCCCN(C)C,inactive,inactive,inactive,inactive,inactive,inactive,inactive,inactive,inactive,inactive,inactive,inactive,inactive,–,-13.8%,inactive,5.32% (inactive),inactive,-2.74% (inactive),inactive
